In PubChem BioAssay AID651642 (Sanford-Burnham Center for Chemical Genomics, 2012) one finds activity data, which are given here for 32 molecules.

The subject of the assay is HL-1. The experiment in a line: protection of cardiomyocytes from stress damage, SAR follow-up, cell-based, panel, H9c2 and HL-1, H2O2, 2-deoxyglucose, ATP luminescence (AID 651642).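 Further: plate controls were H2O2 plus DMSO for no effect and cells kept without H2O2 for full effect.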 Particulars: H9c2/HL-1 cardiomyocyte H2O2 oxidative damage, mean of runs; activity: with H2O2, at 0.154 µM; outcome: with H2O2.

Activity calls are given as the source filed them.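 How the source made its calls: active means average half-effect concentration of 10 µM or less in every one of the four cell panels; inactive means the rest.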

With `COc1cc(-c2cc(C(=O)NCC(=O)Nc3cccc(C(C)=O)c3)c3ccccc3n2)cc(OC)c1OC`, the activity is -2.38% (active).

Turning to `COc1cc(-c2cc(C(=O)NCC(=O)Nc3cccc(C(C)=O)c3)c3cc(C)ccc3n2)cc(OC)c1OC`, the activity was 0.0397% (inactive).

As to `COc1cc(-c2cc(C(=O)Nc3cccc(C(=O)NCc4ccccc4)c3)c3ccccc3n2)cc(OC)c1OC`, the activity was 1.48% (active).

Turning to `COc1cc(-c2cc(C(=O)Nc3cccc(C(=O)N(C)C)c3)c3ccccc3n2)cc(OC)c1OC`, the activity was 0.987% (active).

On to `CCOC(=O)c1cccc(NC(=O)c2cc(-c3cc(OC)c(OC)c(OC)c3)nc3c(Cl)cccc23)c1`, for which the activity is 5.38% (inactive).

Take `CCOC(=O)c1ccccc1NC(=O)c1cc(-c2cc(OC)c(OC)c(OC)c2)nc2ccccc12`: the activity was -1.41% (inactive).

As for `CCOC(=O)c1cccc(NC(=O)c2cc(-c3cc(OC)c(OC)c(OC)c3)nc3ccc(Cl)cc23)c1`, the activity was -1.55% (inactive).

For `COc1ccc2c(c1OC)C(=O)N1c3ccccc3C(=O)N(Cc3ccccc3Br)C21` (configuration not stated), the activity was -0.68% (inactive).

`CCOC(=O)c1cccc(NC(=O)CNC(=O)c2cc(-c3cc(OC)c(OC)c(OC)c3)nc3ccc(Br)cc23)c1`: the activity is -0.604% (active).

Consider `COc1ccc2c(c1OC)C(=O)N1c3ccccc3C(=O)N(Cc3ccccc3)C21` (configuration not stated), for which the activity is -5.45% (inactive).

In the case of `COc1ccc2c(c1OC)C(=O)N1c3ccccc3C(=O)N(Cc3cccc(Cl)c3Cl)C21` (configuration not stated), the activity is 4.4% (inactive).

With `COc1ccc2c(c1OC)C(=O)N1c3ccccc3C(=O)N(Cc3ccccc3Cl)C21` (configuration not stated), the activity is 2.73% (inactive).

`COc1cc(-c2cc(C(=O)NCC(=O)O)c3ccccc3n2)cc(OC)c1OC`: the activity was -0.263% (inactive).

For `COc1ccc2c(c1OC)C(=O)N1c3ccccc3C(=O)N(Cc3cccc(F)c3)C21` (configuration not stated), the activity was 0.0397% (inactive).

As for `COc1ccc(NC(=O)CNC(=O)c2cc(-c3cc(OC)c(OC)c(OC)c3)nc3ccccc23)cc1`, the activity was 3.9% (active).

Regarding `CCOC(=O)c1cccc(NC(=O)CNC(=O)c2cc(-c3cc(OC)c(OC)c(OC)c3)nc3c(Cl)cccc23)c1`, the activity is -2.82% (inactive).

In the case of `COc1cc(-c2cc(C(=O)NCC(=O)Nc3cccc(C(C)=O)c3)c3cc(Br)ccc3n2)cc(OC)c1OC`, the activity is -0.566% (active).

On to `CCOC(=O)c1cccc(NC(=O)c2cc(-c3cc(OC)c(OC)c(OC)c3)nc3ccc(C)cc23)c1`, for which the activity is 4.25% (inactive).

`COc1cc(-c2cc(C(=O)Nc3cccc(C(=O)O)c3)c3ccccc3n2)cc(OC)c1OC`: the activity was 1.9% (inactive).

Consider `COc1ccc2c(c1OC)C(=O)N1c3ccccc3C(=O)N(Cc3cccc(C)c3)C21` (configuration not stated), for which the activity is -2.16% (inactive).

With `COc1ccc2c(c1OC)C(=O)N1c3ccccc3C(=O)N(Cc3ccccc3F)C21` (configuration not stated), the activity is 4.24% (inactive).

Take `COc1cc(-c2cc(C(=O)Nc3cccc(C(C)=O)c3)c3cc(C)ccc3n2)cc(OC)c1OC`: the activity was 2.4% (active).

Take `CCOC(=O)c1cccc(NC(=O)CNC(=O)c2cc(-c3cc(OC)c(OC)c(OC)c3)nc3ccc(F)cc23)c1`: the activity was 2.27% (active).

`COc1ccc2c(c1OC)C(=O)N1c3ccccc3C(=O)N(Cc3ccncc3)C21` (configuration not stated): the activity is 0.0397% (inactive).

For `COc1cc(-c2cc(C(=O)NCC(=O)Nc3ccc(C(C)=O)cc3)c3ccccc3n2)cc(OC)c1OC`, the activity is 0.684% (inactive).

For the molecule `COc1cc(-c2cc(C(=O)NCC(=O)Nc3ccc(C(C)=O)cc3)c3cc(F)ccc3n2)cc(OC)c1OC`, the activity was 1.92% (active).

As for `CCOC(=O)c1cccc(NC(=O)c2cc(-c3cc(OC)c(OC)c(OC)c3)nc3ccc(OC)cc23)c1`, the activity is 8.27% (inactive).

Regarding `COC(=O)CNC(=O)c1cccc(NC(=O)c2cc(-c3cc(OC)c(OC)c(OC)c3)nc3ccccc23)c1`, the activity was -1.7% (active).

Take `COc1cc(-c2cc(C(=O)Nc3cccc(C(C)=O)c3)c3ccc(Cl)cc3n2)cc(OC)c1OC`: the activity was -6.29% (active).

Take `COc1cc(-c2cc(C(=O)Nc3cccc(C(C)=O)c3)c3cc(Br)ccc3n2)cc(OC)c1OC`: the activity was 1.55% (inactive).

With `CCOC(=O)c1cccc(NC(=O)c2cc(-c3cc(OC)c(OC)c(OC)c3)nc3ccccc23)c1`, the activity is 0.2% (active).

As to `COc1cc(-c2cc(C(=O)NCC(=O)Nc3cccc(C(C)=O)c3)c3cccc(Cl)c3n2)cc(OC)c1OC`, the activity is 8.31% (inactive).
